Laboratory results reported in PubChem BioAssay AID624305 (National Center for Advancing Translational Sciences (NCATS), 2012).
Records with an inconclusive call do not appear. Unmarked numbers belong to inactive results. The source made the active and inactive calls. The call rests on the fitted dose curve; in most records, active means well fitted activation curve with a large enough effect; inconclusive means small, poorly fitted or top-dose-only effect; inactive means no such curve, though single readings can be large or run the other way.

Assay: qHTS assay for re-activators of p53 using a Luc reporter: Hit Validation; further: nearly all actives have a fitted effect of over 75% in size; on activation: 0% is about no effect
Conditions: p53-responsive luciferase reporter cells, luminescence, H1299 line expressing heat-sensitive Ala138Val p53; series mostly up to 46.1 µM; activation: at the top concentration
Method in brief: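 H1299 (p53-null) cells stably carrying p53-A138V and a BP100-luciferase reporter, 1000 cells/well, treated 24 h at 37 deg C. Compounds at several concentrations, 1:5 dilution; nocodazole control; luminescence read after 10 min with detection reagent.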
Potency means the concentration at half of the fitted maximal effect.

Structure (SMILES) | activation | Potency
O=C(CC(=O)c1ccccc1O)c1cccc(F)c1 | 22.4% | –
Cc1cc(CC(C)C)n(-c2nc3ccccc3c(=O)n2OCC(N)=O)n1 | 26% | –
CCc1nnc(NC(=O)/C=C/c2ccco2)s1 | – | 20.6 µM (active)
c1cnc2c(OCc3nc4ccccc4[nH]3)cccc2c1 | – | 6.51 µM (active)
c1ccc(-c2cn3nc(-c4ccccc4)cnc3n2)cc1 | – | 0.92 µM (active)
Cc1ccc(OC(=O)c2cccc(S(=O)(=O)N3CCCC3)c2)c(-n2nc3ccccc3n2)c1 | – | 3.66 µM (active)
CC(=O)OCC(=O)Nc1ccc(N=Nc2ccccc2)cc1 | – | 0.651 µM (active)
CN(Cc1ccccc1)c1ncnc2ccc(Br)cc12 | -21.4% | –
C/C(=N\OCC(=O)NC12CC3CC(CC(C3)C1)C2)c1cc2ccccc2o1 | 3.65% | –
Nc1cccc(-c2nc3ccc(C(=O)c4ccccc4)cc3[nH]2)c1 | – | 2.06 µM (active)
COc1cc(NC(=O)CSCc2ccc(Cl)cc2)c(C(=O)O)cc1OC | -13% | –
O=C(CN1C(=O)COc2ccccc21)Nc1ccc(F)cc1 | 42.2% | –
CN(C)c1ccc(CNC2CC(C)(C)NC(C)(C)C2)cc1 | 25% | –
COC(=O)CSc1nc2cc3c(cc2cc1C#N)OCO3 | 16.1% | –
CCOP(=O)(OCC)C(NC(=O)Nc1ccccc1)C(N)=O (stereo not drawn) | -4.69% | –
Cc1ccc2nc(SCn3nnc4ccccc4c3=O)[nH]c2c1 | – | 1.3 µM (active)
COCCCN(C(C)=O)c1nc(-c2ccc(OC)cc2)cs1 | – | 2.31 µM (active)
c1ccc(-c2cn3c(n2)-c2ccccc2C3)cc1 | – | 0.206 µM (active)
CCCN1CCC(=NNC(=O)CSc2cc(C)c(Br)cc2C)CC1 | -9.9% | –

Structure (SMILES) | activation | Potency
N#CC1(c2ccc(NC(=O)c3ccccc3F)cc2)CCCC1 | – | 1.64 µM (active)
O=C(c1ccco1)n1c(=S)nc2ccccn21 | – | 7.31 µM (active)
O=C(NC1CCCCC1)c1ccc(-c2ccccc2F)o1 | – | 3.66 µM (active)
C/C(=C\COc1ccc2ccc(=O)oc2c1)CC[C@@H](O)C(C)(C)O | 34.9% | –
CCCC(=O)NC(c1cccs1)c1cc([N+](=O)[O-])c2cccnc2c1O (stereo not drawn) | 14.6% | –
Cc1cccc(-n2c(C)cc(C(=O)NC3CCCCC3)c2C)c1 | – | 7.31 µM (active)
Cc1cc(NC(=O)c2ccc3nccnc3c2)ccc1Br | – | 4.11 µM (active)
O=[N+]([O-])c1ccc(/C=N/NC(=S)Nc2ccccc2F)o1 | 21.4% | –
Cc1ccc(C(=O)c2c3ccc([N+](=O)[O-])cc3[n+]([O-])n2CCCN)cc1 | 15.1% | –
N#Cc1cc2c(nc1SCC(=O)Nc1nccs1)CCCCC2 | – | 0.206 µM (active)
Cc1nc2cc(-c3ccccc3)nn2c(N)c1-c1ccccc1 | – | 0.411 µM (active)
Cc1ccc2cc(CCNC(=O)c3ccco3)c(=O)[nH]c2c1C | – | 2.31 µM (active)
Cc1ccc(-c2cc(-c3ccccc3Cl)[nH]n2)c(O)c1 | – | 14.6 µM (active)
CC1CCCN(C(=O)CN2C(=O)c3ccccc3S2(=O)=O)C1 (stereo not drawn) | – | 23.1 µM (active)
COc1ccccc1NS(=O)(=O)c1ccc(C(=O)Nc2ncccc2O)cc1 | 20.3% | –
CCCCC(=O)N1CCCC(C)C1 (stereo not drawn) | -10.4% | –
CCOC(=O)c1sc(NC(=S)NC(=O)c2ccco2)nc1C | 27.6% | –
Cc1cs/c(=N/C(=S)Nc2ccccc2)n1C | – | 1.84 µM (active)
COc1cccc(Oc2ccc(N)cn2)c1 | -17.7% | –
